# Screens from PubChem BioAssay.
# In the library only some 7.4% were active in any assay of this set; here they are far more common.
# KinaseGlo FLuc: counter-screen: inhibitors of Kinase-Glo firefly luciferase; Q27757; 0.28% of 200,000 active; Potency, µM (highest dose often 38.3 µM), for the others: at the top dose activity change, negative = inhibition, actives largely listed as inhibitors; Kinase-Glo luciferase, ATP luminescence, 8 min; further: on the % scale 0 is the no-effect control and ±100 the full control effect; nearly all actives have a fitted effect of over 60% in size
#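 Compounds were added to a substrate mix at pH 7.2 (50 mM imidazole, 10 uM ATP, within the enzyme's linear range), followed by Kinase-Glo detection reagent; luminescence was measured after 8 minutes at ambient temperature.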
# FLuc modulator: counter-screen for miR-21 project: firefly luciferase inhibitors or activators | 6.9% of 360,000 active | purified FLuc, Km substrates, luminescence inhibition | AID 588342 | Potency, µM (series often up to 57.5 µM), for the others: at the top dose activity change, negative = inhibition, usual class: inhibitors | P08659;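 further: plate controls were vehicle for no effect and reference inhibitor for full effect; nearly all actives have a fitted effect of over 55% in size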
# Target sequence (P08659 whole entry, looked up): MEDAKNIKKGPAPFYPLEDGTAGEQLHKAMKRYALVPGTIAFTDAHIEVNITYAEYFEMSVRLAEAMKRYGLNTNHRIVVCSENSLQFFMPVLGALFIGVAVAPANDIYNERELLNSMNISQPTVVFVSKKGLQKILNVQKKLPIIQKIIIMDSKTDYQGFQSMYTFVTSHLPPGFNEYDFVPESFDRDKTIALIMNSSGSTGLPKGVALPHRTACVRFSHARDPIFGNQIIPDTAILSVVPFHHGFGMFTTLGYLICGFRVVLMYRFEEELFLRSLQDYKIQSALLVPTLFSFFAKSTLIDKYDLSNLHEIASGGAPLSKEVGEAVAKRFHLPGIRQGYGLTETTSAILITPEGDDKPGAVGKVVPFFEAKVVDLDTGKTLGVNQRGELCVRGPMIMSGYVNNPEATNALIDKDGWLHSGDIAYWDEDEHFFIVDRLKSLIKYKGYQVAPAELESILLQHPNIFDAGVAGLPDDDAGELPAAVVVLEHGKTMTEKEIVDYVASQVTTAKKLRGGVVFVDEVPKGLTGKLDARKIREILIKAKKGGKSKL
#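 Biochemical qHTS of compounds, final roughly 60 µM downward over six points, against 10 nM purified firefly luciferase using Km concentrations of substrates (10 uM D-luciferin, 10 uM ATP) in Tris acetate pH 7.5 buffer; luminescence output.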
# ELG1 genotox: induces genotoxicity in HEK293T cells with luciferase-tagged ELG1; HEK293T ELG1-luciferase reporter, luminescence, 16 h; Potency, µM (titrated, usually from 46 µM), for the others: at the top dose activity change, positive = activation, actives largely listed as activators; 1.3% of 330,000 active; further: % of control where 0% means no effect; nearly all actives have a fitted effect of over 60% in size
#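 Genotoxic stress is detected as increased luminescence from luciferase-tagged ELG1 in HEK293T cells, measured with ONE-Glo after a 16 hr treatment at 37 °C.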
# Rab9 prom act: Rab9 promoter activation. Huh7 Rab9 promoter-luciferase reporter, luminescence, 24 h. Potency, µM (titrated, usually from 9.22 µM), for the others: top-dose activation, negative = inhibition, most hits filed as activators. 2.8% of 320,000 active; further: % of control where 0% means no effect; nearly all actives have a fitted effect of over 60% in size
#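 Huh7 cells stably carrying a Rab9 promoter-luciferase reporter, 1500 cells per well in OP-MEM I with 10% FBS, treated with compound 24 hours at 37C. Luciferase activity read by luminescence after 10 minutes with Amplite reagent.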
# NPC1 promoter act: activators of NPC1 promoter | Huh7 NPC1 promoter luciferase reporter, 24 h | Potency, µM (highest dose often 9.22 µM), for inactives: at the top dose activation, hits mostly activators | 2.4% of 320,000 active; further: % of control where 0% means no effect; nearly all actives have a fitted effect of over 60% in size
#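 Compounds in DMSO were transferred onto Huh7 NPC1-luciferase reporter cells pre-incubated 2 h; after 24 h at 37 °C, Amplite reagent was dispensed and luminescence recorded 10 min later.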
# SMN2 splice enh: SMN2 splice variant enhancement | HEK293 SMN2-luciferase splicing reporter, luminescence, 30-36 h | 2.8% of 210,000 active | AID 1458 | Potency, µM (doses to about 46.1 µM), without a hit: at the highest dose activity change, positive = activation, most hits filed as activators; further: % of control where 0% means no effect; nearly all actives have a fitted effect of over 55% in size
#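 HEK293 cells carry an SMN2 minigene-luciferase reporter in which exon 7 inclusion puts luciferase in frame. Cells were seeded at 2000 cells/well, attached for 10-12 hours, then exposed to compounds for 30-36 hours at 37C before ONE-Glo luminescence.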
# * = called active by the depositor; u = inconclusive; x = not tested or not shown; [ ] = remark or other dose. The call rests on the fitted dose curve; in most records, active means well fitted curve in the direction sought with a large enough effect; inconclusive means small, poorly fitted or top-dose-only effect, or another doubt; inactive means no such curve, though single readings can be large; an effect the other way counts as inactive or inconclusive. Potency means the concentration at half of the fitted maximal effect.
SMILES,KinaseGlo FLuc,FLuc modulator,ELG1 genotox,Rab9 prom act,NPC1 promoter act,SMN2 splice enh
O=C(O)Cc1ccc(NC(=O)COc2ccc3ccccc3c2)cc1,x,19µM*,9%,6%,-4%,x
O=C(O)[C@@H](O)[C@@H](O)[C@@H](O)[C@@H](O)c1nc2ccccc2s1,-6%[7.66 µM],x,x,x,x,-6%[9.22 µM]
Cc1cccc(-c2nc3c4ccccc4nc(NCc4ccccc4Cl)n3n2)c1,x,u,x,x,x,29%
O=C(O)[C@H](Cc1cc(I)c(O)c(I)c1)C1CCCCC1,1%[7.66 µM],x,x,x,x,-3%[9.22 µM]
COc1ccc(NC(=O)C(NC(=O)/C=C\c2ccc3c(c2)OCO3)c2ccc(OC)cc2)cc1 (stereo not given),x,-6%,x,x,x,-5%
Cc1cc(/C=N/NC(=O)c2ccc(O)cc2)c(C)n1CC(C)C,x,6µM*,u,u,23%,x
NC(=O)c1ccc(OCC(=O)N2CCNC2=O)cc1,x,x,1%,x,x,x
CCOc1ccc(-c2cc(C(=O)NCCCN3CCN(CC)CC3)c3ccccc3n2)cc1,-8%,8.5µM*,9%,17%,15%,7%
O=c1c2ccccc2nc2n1CCc1c-2[nH]c2ccccc12,-7%,0.95µM*,3.3µM*,2.9µM*,2.9µM*,7.9µM*
Nc1nc(N)c(N=Nc2ccc(C(=O)O)cc2)c(N)n1,x,-17%,0%,16%,-2%,x
CC(C)(C)c1ccc(NC(=O)C2=CN3CCS(=O)(=O)N=C3C=C2)cc1,x,15µM*,0%,0%,0%,x
O=c1oc2cc(O)ccc2cc1-c1ccc2c(c1)OCCO2,-3%,x,x,x,x,18µM*
CCCCOC(=O)/C(C#N)=C/c1ccc(-c2ccc(Br)cc2)o1,x,-19%,x,x,x,3%
CCOC(=O)C1CCN(C(=O)c2cc3cc4ccc(OC)cc4nc3o2)CC1,x,u,u,0.89µM*,0.63µM*,x
Nc1ccc2nc(-c3ccccn3)[nH]c2c1,11µM*,13µM*,11%,u,u,16µM*
O=C(Nc1ccccc1)Nc1ccc(Br)c(Cl)c1,1%,6.7µM*,-9%,18%,u,u
O=C(O)/C=C\c1ccccc1Oc1cccc(Cl)c1,-1%,u,2%,7%,-10%,-2%
COc1ccccc1Nc1nc(-c2sc(NC(=O)c3ccccc3)nc2C)cs1,-18%,21µM*,-1%,6%,-3%,-5%
CC(C)NC(=O)c1sc2ncccc2c1-n1cccc1,x,5%,x,x,x,x
CC1=NN(c2ccc([N+](=O)[O-])cc2)C(=O)/C1=C\N(C)C,13µM*,11µM*,u,2%,-1%,5%
O=C(NNC1CC(=O)N(c2ccccc2)C1=O)c1ccco1 (stereo not given),0%,-13%,1%,-9%,-3%,-5%
COc1cccc(OC)c1C(=O)O/N=C(\N)c1ccncc1,x,1%,0%,-19%,-7%,x
O=C(O)Cc1ccc(NC(=O)c2ccc(Cl)c(Cl)c2)cc1,1%,8.5µM*,12%,-5%,2%,12%
Cc1ccc2nc(SCC(=O)N3CCN(C(=O)c4ccco4)CC3)[nH]c2c1,2%,-5%,0%,2%,0%,11%
CCOc1ccccc1-c1n[nH]c(=S)o1,0%,-18%,-2%,-4%,-2%,-2%
SMILES,KinaseGlo FLuc,FLuc modulator,ELG1 genotox,Rab9 prom act,NPC1 promoter act,SMN2 splice enh
Cc1ccc(C(=O)c2cncc(Br)c2)cc1,1%,0%[2.3 µM],-12%,u,17%,18%
c1ccc(Cc2nc3ccccc3[nH]2)cc1,x,-3%,0%,-3%,1%,x
CCc1ccc(NC(=O)Nc2ccsc2C(=O)OC)cc1,x,0.34µM*,2.1µM*,u,17%,x
CCOc1ccc(-c2cc(C(=O)N/N=C/c3ccc(O)c(OC)c3)[nH]n2)cc1,-7%,x,x,x,x,x
COc1cc2c(cc1OC)CN(c1ccc(F)cc1[N+](=O)[O-])CC2,x,12µM*,13%,u,23%,x
COc1ccccc1Cc1nc(-c2ccc(Br)o2)no1,-4%,19µM*,9%,12%,16%,8%
Cc1ccc(C(=O)c2oc3ccccc3c2NC(=O)C(C)Oc2ccccc2Cl)cc1 (stereo not given),x,0%,x,x,x,2%
FC(F)(F)c1ccccc1-c1nc(Nc2ccncc2)c2ccccc2n1,-2%,x,x,x,x,14%
O=C(Nc1ccccc1N1CCCC1)c1cccc(-c2cc3ccccc3oc2=O)c1,-2%,u,-5%,18%,17%,0%
CCOC(=O)c1noc2ncnc(N3CCC(C)CC3)c12,x,5%,x,x,x,x
Cc1nc2nncn2c(NCc2ccc(Cl)cc2)c1C,x,-2%,x,x,x,-67%
CCOc1ccc2ncc3c(-c4ccc(C)cc4)nn(-c4cccc(F)c4)c3c2c1,x,0%,x,x,x,-1%
Cc1nc(Cl)cc(N/N=C/c2ccc(O)cc2O)n1,x,13µM*,13%,4%,-1%,x
O=C(Nc1ccccc1O)c1ccccc1O,-4%,9.5µM*,-12%,20%,u,-3%
COc1ccc(-c2nnc(SCC(=O)c3cc(C)n(Cc4cccs4)c3C)o2)cc1,0%,u,5%,3%,-1%,-13%
Cc1cc(C(=O)N2CCN(c3cccc(C)c3C)CC2)c2c(C)nn(-c3ccccc3)c2n1,x,-4%,x,x,x,x
CCC(=O)N1CCc2cc(S(=O)(=O)NC(Cc3ccccc3)C(=O)NCc3ccc(F)cc3)ccc21 (stereo not given),x,-2%,x,x,x,-5%
COC(=O)N/N=C/c1c[nH]c2ccccc12,-5%,-16%,0%,1%,-3%,-47%
Clc1ccccc1CN1CCN(/N=C/C=C\c2ccco2)CC1,-1%,17µM*,13%,u,13%,20%
